The values that follow come from PubChem BioAssay (Tox21).

Molecules are shown by their SMILES. “And” between values parts separate entries of the source, which are not always exact repeats. Identical values can stand only once. Values without a mark were called inactive. The source made the active and inactive calls. Calls come from the whole dose curve; as a rule, active = well fitted cell-killing curve with a large enough effect in the repeat runs; inconclusive = weak or mixed curves, or effect the other way; inactive = flat fitted curve, though single readings scatter.
% is set by controls: 0 for no effect and ±100 for the full control effect.

This assay is described as follows: qHTS assay to identify small molecule HDAC inhibitors - cell viability counter screen (AID 1259365). Note: nearly all actives have a fitted effect of over 50% in size. To be noted: HCT-116 viability, CellTiter-Glo ATP luminescence, 2 h; series mostly up to 92.4 µM. An outline of the steps: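 Viability readout: CellTiter-Glo luminescence. Wild-type HCT-116 cells, 2hr compound treatment following overnight attachment at 37 C.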
On to `CCCCCCCC(=O)OC`, for which the call was inactive.

As to `CCN(CC)CCCC(C)Nc1ccnc2cc(Cl)ccc12` (centres undefined), the activity change, negative = cytotoxicity was 1.29% [at 8.39 µM] and -0.194% [at 19 µM]. As to `CC1=C(C)S(=O)(=O)CCS1(=O)=O`, the compound was called inactive. Turning to `OCC(CO)(CBr)CBr`, the call was inactive. As to `CN(C)CCC(c1ccc(Cl)cc1)c1ccccn1` (centres undefined), the compound was called inactive. As to `CN(C)CCCN`, the compound was called inactive. On the same count and under the same terms, the entry for `C=C(C)C(=O)OCCOCCOCCOC(=O)C(=C)C` is “inactive”. On to `CCCCC(CC)CO` (centres undefined), for which the outcome was inactive. As for `Cc1ccc(N(C)C)cc1`, the compound was called inactive. On to `O=C(O)c1cc(C(=O)O)cc(S(=O)(=O)O)c1`, for which the result was inactive. In the case of `O=C(O)c1ccc(C(=O)O)cc1`, the compound was called inactive.

For `CCCCCCCCCCCCOCCO`, the result was inactive. Regarding `CC(O)COCC(C)O` (centres undefined), the outcome was inactive. With `C[C@H]1C[C@H]2[C@@H]3CCC4=CC(=O)C=C[C@]4(C)[C@@]3(F)[C@@H](O)C[C@]2(C)[C@@]1(O)C(=O)CO`, the compound was classed as inactive.

Take `CCOC(=O)NNc1nncc2ccccc12`: the result was inactive.

Consider `COc1ccc(Nc2ccccc2)c(C)c1`, for which the compound was classed as inactive.

As to `O=S(=O)(O)c1ccc2ccccc2c1`, the call was inactive. `Cc1cnc(C(=O)NCCc2ccc(S(=O)(=O)NC(=O)NC3CCCCC3)cc2)cn1`: the result was inactive. On to `O=C1CCC(N2C(=O)c3ccccc3C2=O)C(=O)N1` (centres undefined), for which the compound was called inactive.

For the compound `Cc1cccnc1`, the call was inactive.

`OCCOCCN1CCN(C2=Nc3ccccc3Sc3ccccc32)CC1`: the result was inactive. As for `CC[C@H](C)C(=O)O[C@H]1C[C@@H](C)C=C2C=C[C@H](C)[C@H](CC[C@@H]3C[C@@H](O)CC(=O)O3)[C@H]21`, the outcome was inactive. For the compound `CCCCCOC(C)=O`, the call was inactive. The same measure, in the same setting: the entry for `O=[N+]([O-])c1ccc(/C=C/c2ccc([N+](=O)[O-])cc2S(=O)(=O)O)c(S(=O)(=O)O)c1` is “inactive”; for `Cc1cccc(O)c1` it is “inactive”; for `CCCCCC(N)=O` it is “inactive”. Take `Cc1ccc(S(N)(=O)=O)cc1`: the call was inactive. Same read-out and setting: the entry for `COS(C)(=O)=O` is “inactive”. `CCCC(C)=O`: the call was inactive. Consider `OCc1cccnc1`, for which the result was inactive. On the same count and under the same terms, the entry for `C=CCOC(=O)c1ccccc1C(=O)OCC=C` is “inactive”. For `CCCSc1ccc2nc(NC(=O)OC)[nH]c2c1`, the compound was classed as inactive. For the compound `O=P(OC(CCl)CCl)(OC(CCl)CCl)OC(CCl)CCl`, the result was inactive.

Take `COc1ccc2cc([C@H](C)C(=O)O)ccc2c1`: the result was inactive.

Take `O=C(O)[C@H](O)[C@@H](O)[C@H](O)[C@H](O)CO`: the compound was classed as inactive.

`Cc1cc(C)c(C)cc1C`: the result was inactive. For `CCCCOC(=O)COc1ccc(Cl)cc1Cl`, the compound was called inactive.

As to `C[C@H]1C[C@@H]2[C@H]([C@@H](O)C[C@@]3(C)[C@H]2CC[C@]3(O)C(=O)CO)[C@@]2(C)C=CC(=O)C=C12`, the outcome was inactive. As for `C=C(C)C(=O)Nc1ccc(Cl)c(Cl)c1`, the outcome was inactive.
